Reference: ChEMBL document CHEMBL3988442, “University of Dundee, Small-Polar-MMV Screening Library” (2021)

Key:
[1] = target: T1, Aspartate--tRNA(Asp/Asn) ligase (Mycobacterium tuberculosis (strain ATCC 25618 / H37Rv)) (UniProt P9WFW3); test: Assay for Asp RNA synthetase-1 from Mycobacterium tuberculosis; assay type: functional; set-up: scale not given: direction of the effect not stated beside the values; details: 30 µM; further: in the data most compounds retested in dose-response had high values
T1 sequence (whole entry): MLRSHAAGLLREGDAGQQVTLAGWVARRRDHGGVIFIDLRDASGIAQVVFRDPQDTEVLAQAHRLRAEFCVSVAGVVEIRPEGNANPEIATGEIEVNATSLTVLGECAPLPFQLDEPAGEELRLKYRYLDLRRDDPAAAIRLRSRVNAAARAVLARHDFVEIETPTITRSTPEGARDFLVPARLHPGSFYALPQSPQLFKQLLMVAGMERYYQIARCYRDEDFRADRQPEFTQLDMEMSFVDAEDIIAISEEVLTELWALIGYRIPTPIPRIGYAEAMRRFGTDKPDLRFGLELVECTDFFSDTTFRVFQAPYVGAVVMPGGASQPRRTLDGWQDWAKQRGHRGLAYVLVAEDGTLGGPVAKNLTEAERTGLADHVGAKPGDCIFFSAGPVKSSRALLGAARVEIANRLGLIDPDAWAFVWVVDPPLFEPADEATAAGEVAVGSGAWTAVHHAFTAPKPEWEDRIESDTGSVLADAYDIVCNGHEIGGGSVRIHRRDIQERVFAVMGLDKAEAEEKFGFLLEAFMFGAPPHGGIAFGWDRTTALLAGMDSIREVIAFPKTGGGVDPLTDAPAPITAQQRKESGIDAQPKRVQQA

[2] = target: Shiga toxin 2 (Escherichia coli O157:H7) (UniProt P09385+P09386); test: E. coli 0.157:H7 Shiga Toxin SOP - stx2 screening assay; assay type: functional; set-up: scale not given: direction of the effect not stated beside the values; details: 30 µM

| Structure (SMILES) | Percent Effect [1] [%] | Percent Effect [2] [%] |
| --- | --- | --- |
| Cc1ccc(-c2ncc(C(=O)NCCS(N)(=O)=O)s2)c(C)c1 | 1.7 | 18.5 |
| O=C([C@@H]1C[C@@H]2CCN(CCc3ccccc3)C[C@H]2O1)N1CCCC1 | -0.868 | -14.6 |
| CCCNC(=O)c1cc2c(c3ccccc3n2C)n1C(=O)N(C)C | 2.3 | -2.9 |
| COc1ccc(CNC(=O)NC2CCN(CC(F)F)CC2)cc1C | -0.127 | -3.6 |
| NC(=O)c1cc(NC(=O)N2CCCCCC2)ccc1F | 1.17 | -21.4 |
| Cc1nc(C)c(C(=O)NCCNC(=O)Cc2cccc(F)c2)s1 | 4.17 | 6.14 |
| CCn1cc(NC(=O)NCC2(N3CCOCC3)CCSC2)cn1 (configuration not stated) | 1.79 | -20 |
| Cc1nc(N(C)C)nc2c1COCC21CCN(C(=O)NC(C)C)C1 (configuration not stated) | 2.63 | -1.42 |
| NC(=O)C1CN(Cc2c[nH]cn2)CCN(C2CCOCC2)C1 (configuration not stated) | -0.938 | -0.548 |
| O=C(NC1CC1)[C@@H]1CCO[C@@H]2CCN(C3CCOCC3)C[C@H]21 | 5.8 | -34.3 |
| O=C(O)CCc1cc2n(n1)CCCN(C(=O)c1ccc3cc[nH]c3c1)C2 | -1.19 | -1.98 |
| CN(Cc1cn2c(n1)CN(CC1CC1)CC2)Cc1ccco1 | 3.75 | -1.46 |
| CC(C(=O)Nc1ccc(N2CCCC2)nc1)n1cncn1 (configuration not stated) | 0.459 | 11.3 |
| Cc1cnn(C2CCCN(C(=O)c3cc(C)sc3C)C2)c1 (configuration not stated) | -4.82 | -24.8 |
| CCC(=O)N1CCCC(c2cc(Nc3ncccn3)nc(C)n2)C1 (configuration not stated) | 1.35 | 12.4 |
| CCn1nc2c(cc1=O)CN(Cc1nc3ccccc3c(=O)[nH]1)CC2 | -3.91 | 1.48 |
| CCNC(=O)Nc1ccc2c(ccn2CC(=O)N(CC)CC)c1 | -3.17 | 30.4 |
| O=c1[nH]c(CN(Cc2ccco2)C2CCCC2)nc2ccccc12 | -3.64 | -24.3 |
| COc1ccc(CCC(=O)NC2CCC(O)CC2)cc1OC (configuration not stated) | -2.67 | 33 |
| CCCOCCCNc1nccc(-c2cn(C)nc2C)n1 | -3.96 | 18.1 |
| COc1ccc2c(c1)CCN(CCC(=O)O)CC2 | 3.94 | -33.8 |
| N#Cc1cccc(C(=O)N2CCc3ncc(Cn4cccn4)n3CC2)c1 | 3.32 | 9.25 |
| CC(C)CCn1c(=O)nc2n1C(=O)N(c1ccc(F)cc1)C2 | -0.24 | -15.1 |

| Structure (SMILES) | Percent Effect [1] [%] | Percent Effect [2] [%] |
| --- | --- | --- |
| Cc1cc(F)cc(S(=O)(=O)NCCCN2CCC(O)CC2)c1 | 4.04 | -67.2 |
| O=C(O)c1nnn(-c2ccc(OC(F)(F)F)cc2)c1-c1ccncc1 | 4.91 | -8.85 |
| Cc1occc1C(=O)N1CCO[C@H]2[C@@H](Oc3ccccn3)CC[C@@H]21 | -0.28 | -16.2 |
| Cc1noc([C@@H]2C[C@H]3OCC[C@H]3N(S(=O)(=O)c3cccnc3)C2)n1 | -1.34 | -21.9 |
| CN(C)CC1CN(CCOc2cccc(C#N)c2)CCO1 (configuration not stated) | -0.815 | 15.6 |
| COCCN1C[C@@H]2CN(Cc3cccc(F)c3)CCC[C@]2(C(=O)O)C1 | 6.95 | -10.4 |
| Cc1nn(C)c(C)c1C(C)NC(=O)Nc1cccnc1N1CCCC1 (configuration not stated) | -3.63 | 10.7 |
| CCn1cnnc1CNC(=O)N(C)Cc1ccc2c(c1)OCCO2 | 14.5 | 13.4 |
| Cn1cc(CN2CCCN(C(=O)c3cn4ccccc4n3)CC2)cn1 | 1.48 | -25.9 |
| CC(=O)Nc1nc(C(=O)N2CCCC2Cn2cc(C)cn2)cs1 (configuration not stated) | -1.84 | 20.3 |
| CCCn1nc2c(cc1=O)CN(CCCS(N)(=O)=O)CC2 | 18.8 | 7.35 |
| Cc1ccc(-c2cc(C(=O)NC(C)C(=O)N3CCCCC3)on2)cc1 (configuration not stated) | 2.34 | -5.52 |
| CC(=O)N1CCC2(CCCN(C(=O)c3ccccc3)C2)C1 (configuration not stated) | -1.28 | -1.81 |
| CN(C)CCN1CCOCC2(C1)CN(Cc1ccsc1)CCO2 (configuration not stated) | 6.63 | 3.8 |
| Cc1nc(C)c2c(n1)CCN(C(=O)CC1CC1)CC2 | -2.64 | -5.99 |
| O=C(Cc1ccsc1)NCC1OCCc2cn(CC3CC3)nc21 (configuration not stated) | 1.47 | -11.5 |
| CCn1ncnc1C1CC(=O)NCc2nc3ccccn3c21 (configuration not stated) | -2.72 | 2.83 |
| Cc1cc(C)c(CNC(=O)NCC2CCCN2C)c(=O)[nH]1 (configuration not stated) | -1.7 | 26.6 |
| O=C(c1cccn1Cc1cccs1)N1CCCC1Cn1cccn1 (configuration not stated) | -0.702 | 14.5 |
| CCN(CC)C(=O)CN(C)C1CCc2ccccc21 (configuration not stated) | -4.5 | 14.4 |
| c1cnc(N2CCOC3(CCN(CC4CCCCC4)CC3)C2)nc1 | -0.897 | -3.02 |
| CCN(C)Cc1cnc(S(=O)(=O)CC)n1CCOC | -5.11 | -0.758 |
| Cc1cnc(NC(=O)N2CCCC2)s1 | 1.37 | 1.43 |
